Shown are actives, neighbours in structure and some others; about 1.2% of the full set was active somewhere.
Mtb bLac sens = beta-lactam sensitization of Mtb H37Rv; M. tuberculosis H37Rv growth with meropenem, percent inhibition; inhibition, % at 25 µM; actives 0.27% (n = 330,000); call rule not given here;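 note: growth measured after seven days incubation then overnight dye step; 0% = bacteria only wells and 100% = bacteria with antibiotic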
RecA intein inh = Mtb RecA intein splicing inhibition | P9WHJ3 | cell-free RecA intein splicing, fluorescence | inhibition, % (test concentration not listed) | actives 0.75% (n = 290,000) | AID 2221; in the data active = inhibition above about 30%; inconclusive = no clear call, values can overlap the other calls;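 note: 0% = vehicle wells and 100% = reference inhibitor control wells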
CCHFV vOTU inh = blocks the CCHF virus ovarian tumor domain protease | CCHFV vOTU protease, Pep-AMC fluorescence | inhibition, % at 11.5 µM | actives 0.55% (n = 370,000) | AID 651958; in the data active = inhibition above about 30%; note: 0% = vehicle wells with enzyme and 100% = no enzyme wells
Rv3671c protease = inhibits the M. tuberculosis serine protease Rv3671c; P9WHR9; inhibition, % at 5.96 µM; actives 0.048% (n = 320,000); AID 2606; in the data active = inhibition above about 38%;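 note: extracellular domain of Rv3671c used as enzyme; 0% = enzyme with DMSO and 100% = no enzyme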
Target sequence (P9WHR9 whole entry, looked up, the tested form may be a part): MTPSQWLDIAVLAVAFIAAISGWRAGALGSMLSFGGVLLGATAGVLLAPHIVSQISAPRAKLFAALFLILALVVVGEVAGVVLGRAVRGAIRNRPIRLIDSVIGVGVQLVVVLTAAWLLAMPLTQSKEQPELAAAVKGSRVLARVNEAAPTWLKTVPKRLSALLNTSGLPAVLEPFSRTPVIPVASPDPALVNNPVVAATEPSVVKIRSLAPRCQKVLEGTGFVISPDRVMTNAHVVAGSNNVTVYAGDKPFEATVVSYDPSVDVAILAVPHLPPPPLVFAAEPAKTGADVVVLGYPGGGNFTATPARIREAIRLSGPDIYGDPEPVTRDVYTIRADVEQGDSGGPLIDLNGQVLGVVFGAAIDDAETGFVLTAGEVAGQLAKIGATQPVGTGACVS
Mtb UGM inh = inhibitors of M. tuberculosis UDP-galactopyranose mutase | purified UGM, fluorescence polarization probe displacement | P9WIQ1 | actives 0.06% (n = 320,000) | inhibition, % at 10 µM; in the data active = inhibition above about 10%, passing the limit was not always enough; inconclusive = no clear call, values can overlap the other calls
An asterisk follows results filed as active; ? = inconclusive; nt = no result shown.

SMILES	Mtb bLac sens	RecA intein inh	CCHFV vOTU inh	Rv3671c protease	Mtb UGM inh
O=C(CSc1nc2ccccc2c(=O)[nH]1)c1cccs1	-27.1	1.1	6.7	-5.5	-4.6
Cc1cc(C(=O)N/N=C/c2c(C)[nH]n(-c3ccccc3)c2=O)n[nH]1	2.4	54.7*	16.6	-13.2	-0.4
O=C(Nc1cccc(C(F)(F)F)c1)OCCCN1CCC2(CCC(c3ccccc3)CC2)C1=O (stereo unspecified)	nt	nt	19.8	nt	nt
Cc1ccc(C2CCC3(CCC(=O)N3CCO)CC2)cc1 (stereo unspecified)	nt	nt	-4.9	nt	nt
CCCC1C2CN(C(C)C)CC=C2C(C#N)=C(N)C1(C#N)C#N (stereo unspecified)	-3.1	-100.2	-29.6	8.2	13.3*
C=CCn1c(COc2ccc(C)cc2)nnc1SCc1ccc([N+](=O)[O-])cc1	nt	nt	8.7	nt	nt
O=C(N/N=C/c1ccc(OCc2ccccc2)cc1)c1ccncc1	-3.5	-0.7	11.1	-1.3	3.8
CN(C(=O)c1cccc(COc2ccc(Cl)cc2Cl)c1)c1ccccc1	0.4	35.5*	-7.5	-19.0	-1.0
O=C(Nc1ccc(N2CCOCC2)cc1)c1cnsn1	nt	1.3	8.5	nt	nt
CCn1c(COc2ccccc2)nnc1SCC(=O)Nc1ccc(Oc2ccccc2)cc1	nt	nt	8.1	nt	nt
CCN(CC)c1ccc2cc(S(=O)(=O)c3ccc(Cl)cc3)c(=O)oc2c1	6.6	nt	-13.5	-6.6	19.9*
COc1cccc2c1C(=O)c1c(O)c3c(c(O)c1C2=O)C[C@@](O)(C(=O)CO)C[C@@H]3O[C@H]1C[C@H](N)[C@@H](O)[C@H](C)O1	94.1	-6.9	nt	37.0	37.6*
O=C1C(Cl)=C(N2CCN(c3ccccc3[N+](=O)[O-])CC2)C(=O)c2ccccc21	8.3	-0.4	85.4*	-147.4	2.4
Cc1c(Cl)cccc1NC(=O)CSCc1cc(=O)[nH][nH]1	-8.6	85.3*	9.4	-4.5	6.1
Cc1ccc(-c2ccc(/C=C(\C#N)C(=O)Nc3cc(C)nn3-c3ccccc3)o2)cc1	-13.6	-97.2	nt	2.8	48.2*
O=C(CCl)N1c2ccccc2SCC1c1ccccc1 (stereo unspecified)	99.4	25.4	-18.5	1.0	-3.7
O=C(CCc1ccccc1-c1ccccc1CCNC(=O)COCc1ccccc1)NCc1ccccc1	nt	nt	9.1	nt	nt
CC(C)CN1C(=O)C[C@]2(C(=O)N(C)c3ccc(NS(=O)(=O)C4CC4)cc32)C1c1ccccc1 (stereo partly specified)	nt	nt	11.6	nt	nt
CCOc1ccc(C(=O)Cn2cnnc2C#N)cc1	2.9	8.7	-7.2	-4.7	-0.6
CC1CCCCC1N(C(=O)c1cc(C2CC2)on1)C1CCCCC1 (stereo unspecified)	nt	nt	11.8	nt	nt
O=S(=O)(CC1NCc2ccccc21)NCCc1ccccc1 (stereo unspecified)	nt	nt	15.5	nt	nt
C=C(C)C(=O)NC1=NN(c2ccccc2)C(=O)C1	-4.1	72.6*	11.2	-29.4	0.0
Cc1ccccc1CN1CCCCC(NC(=O)c2ccc(-c3ccccc3)cc2)C1=O (stereo unspecified)	nt	nt	4.0	nt	nt
O=C1C(NC(=O)N2c3ccccc3C=Cc3ccccc32)CCCCN1Cc1cccc(C(F)(F)F)c1 (stereo unspecified)	nt	nt	8.6	nt	nt
C[C@H](O)[C@@H]1C(=O)N2CCc3c([nH]c4c(-c5ccc6c(c5)OCO6)cccc34)[C@@H]2C[C@@H]1N(C)C(=O)c1ccccc1F	nt	nt	1.3	nt	nt
SMILES	Mtb bLac sens	RecA intein inh	CCHFV vOTU inh	Rv3671c protease	Mtb UGM inh
CCCCCc1cc(=O)oc2c(C(CCN3CCCC(C)C3)c3ccc(N(C)C)cc3)c(OC)cc(OC)c12 (stereo unspecified)	100.4	30.9*	nt	-5.2	2.2
COc1ccc(C2C=C(c3cccs3)Nc3nc(CCCO)nn32)cc1 (stereo unspecified)	-6.3	nt	nt	-5.2	28.6*
O=c1c2ccccc2nc(-c2ccccc2)n1-c1ccccc1O	3.3	-1.3	-7.5	-2.8	-1.5
O=C(Oc1ccc2ccccc2c1)c1ccco1	94.7	35.3*	-7.7	8.3	1.3
CC(C)N1CC2(CC(c3ccccc3C(F)(F)F)=NO2)CN1C(=O)c1ccc(C(C)(C)C)cc1 (stereo unspecified)	nt	nt	16.9	nt	nt
CN1CC=C(c2ccccc2)N(c2ccc(Cl)cc2)C1=O	nt	nt	2.2	nt	nt
COc1ccc(C(=O)NCC(=O)N2CCN(C(=O)c3ccco3)CC2)cc1[N+](=O)[O-]	-10.0	nt	7.0	-2.4	10.9*
Cc1ccc(NC(=O)COc2cccc(/C=C3\SC(=S)N(CCC(=O)O)C3=O)c2)cc1Cl	6.8	30.6*	0.4	-18.7	0.4
CCN=C1NC(c2ccc(Cl)cc2)C(C(=O)OC)=C(C)N1Cc1cccc(C(F)(F)F)c1 (stereo unspecified)	nt	nt	5.5	nt	nt
Cc1cccc(CSC(Nc2ccc(F)cc2)=C(C#N)C#N)c1	-2.8	53.1*	-10.9	2.0	0.1
Cc1cccc(C(=O)NC2C(=O)NNC2c2ccc(Cl)cc2)c1 (stereo unspecified)	7.5	91.6*	16.6	-25.6	-0.7
Cn1cnc([N+](=O)[O-])c1Sc1ccc(C(C)(C)C)cc1	43.4	31.3*	11.9	-3.3	2.9
O=C(CCCN1C(=O)/C(=C\c2ccccc2)SC1=S)Nc1ccc(O)cc1	13.1	32.4*	15.8	1.9	1.3
CN(CCCOC(=O)c1occ2ccccc12)C1CN(Cc2cn(Cc3ccccc3Cl)nn2)S(=O)(=O)C1 (stereo unspecified)	nt	nt	4.7	nt	nt
CCOC(=O)[C@@]12CN(C(=O)OC(C)(C)C)CC=C1N(Cc1ccc(OC)cc1)C(=O)[C@H]2CC(=O)NCCc1ccccc1OC	nt	nt	13.1	nt	nt
Cc1ccc(NC(=O)OCCCN2C(=O)CCC23CCC(C)CC3)cc1C (stereo unspecified)	nt	nt	15.4	nt	nt
Cc1ccc(NC(=O)/C(C#N)=C/c2ccc(C)s2)c(C)c1	0.3	-1.2	1.4	-19.6	13.3*
O=C(CN1CCCc2ccccc21)NCc1ccc(Cl)cc1	nt	nt	-0.4	nt	nt
CC(C)c1ccc(C2C3CSCC=C3C(C#N)=C(N)C2(C#N)C#N)cc1 (stereo unspecified)	5.5	36.4*	nt	-11.6	2.4
CC1CCC2(CCC(=O)N2CCCO)CC1 (stereo unspecified)	nt	nt	-0.8	nt	nt
Cc1ccc2nc(Cc3ccc(N)cc3)[nH]c2c1	-5.0	-1.2	8.6	3.1	1.0
Cc1ccc(-n2nc(C)c3c2OC(N)=C(C#N)C3c2ccoc2)cc1 (stereo unspecified)	3.2	71.1*	-9.1	-2.8	-3.4
CC(C)CC(=O)/C(=C\c1ccc(Cl)cc1Cl)n1cncn1	nt	43.5*	nt	nt	nt
COc1ccc(C2C(C#N)=C(N)OC3=C2C(=O)CC(C)(C)C3)cc1Cn1nc(C)c([N+](=O)[O-])c1C (stereo unspecified)	2.2	0.8	8.3	-17.7	3.8
Cc1cc(O)c(C=O)c2c1C(=O)Oc1c(CO)c(O)c3c(c1O2)C(O)OC3=O (stereo unspecified)	-6.7	nt	nt	56.7*	4.3

Screening results: PubChem, several laboratories
